The test system of this test is Plasmodium falciparum NF54/iGP1_RE9H ulg8 stage V gametocytes. Briefly: gametocyte viability (luciferase signal relative to DMSO control) (% of DMSO control); higher = less gametocytocidal activity, active = 50 or less. The conditions noted are these: exposure time: 72 h. The procedure, abridged:
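Gametocyte viability is reported relative to the average of DMSO vehicle wells on the same plate. The assay used day-12 stage V NF54/iGP1_RE9Hulg8 gametocytes at ~2.5% gametocytemia and 3% hematocrit, in 0.5% Albumax II medium, added to 96-well plates of compounds spotted in nanolitre volumes for final 10 µM or 1 µM, one well each. After 72 h at 37 °C, 90 µl was mixed with 10 µl D-luciferin (30 mg/ml), and luminescence was recorded with an IVIS Lumina II.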

SMILES strings stand for the structures. Structures can show the parent of a compound that is named as a salt. Values without a mark were called inactive.

Consider `Cc1ccc(Nc2nccc(N(C)c3ccc4c(C)n(C)nc4c3)n2)cc1S(N)(=O)=O` [Pazopanib HCl], for which the gametocyte viability reads like this: (concentration: 1 µM) 98; (concentration: 10 µM) 109.

For the compound `C=CC(=O)Nc1cccc(Sc2nc(Nc3ccc(N4CCN(C)CC4)cc3)ncc2Cl)c1`, the gametocyte viability is 87.2 (concentration: 1 µM) and 72.7 (concentration: 10 µM).

`Cn1cc(-c2ccc3nnc(C(F)(F)c4ccc5ncccc5c4)n3n2)cn1`: the gametocyte viability is, setting by setting: (concentration: 1 µM) 98.2; (concentration: 10 µM) 118.

Take `Clc1ccc(Nc2nnc(Cc3ccncc3)c3ccccc23)cc1` [Vatalanib dihydrochloride (PTK787)]: the gametocyte viability runs as follows: (concentration: 1 µM) 111; (concentration: 10 µM) 115.

Turning to `O=C(NOC[C@H](O)CO)c1ccc(F)c(F)c1Nc1ccc(I)cc1F`, the gametocyte viability (concentration: 1 µM) is 114 and the gametocyte viability (concentration: 10 µM) was 110.

`Cc1c(NC(=O)OC[C@@H]2COCCN2)cn2ncnc(Nc3ccc4c(cnn4Cc4cccc(F)c4)c3)c12`: the gametocyte viability by setting is: (concentration: 1 µM) 85.8; (concentration: 10 µM) 96.

With `C[C@@H](Oc1cc(-n2cnc3ccc(CN4CCN(C)CC4)cc32)sc1C(N)=O)c1ccccc1C(F)(F)F`, the gametocyte viability is 103 (concentration: 1 µM) and 81.6 (concentration: 10 µM).

`Cc1cc(Nc2nc(N[C@@H](C)c3ccc(F)cc3)c(C#N)cc2F)n[nH]1`: the gametocyte viability reads like this: (concentration: 1 µM) 97.5; (concentration: 10 µM) 99.6.

As to `O=c1c(-c2ccc(O)cc2)coc2cc(O)cc(O)c12` [Genistein], the gametocyte viability (concentration: 1 µM) is 95.5 and the gametocyte viability (concentration: 10 µM) was 83.9.

In the case of `O=C(O)c1ccc2c(c1)nc(Nc1cccc(Cl)c1)c1ccncc12`, the gametocyte viability was 101 (concentration: 1 µM) and 107 (concentration: 10 µM).

As to `Cn1c(=O)c(F)c(Nc2ccc(I)cc2F)c2c(=O)n(C[C@@H](O)CO)cnc21`, the gametocyte viability was 108 (concentration: 1 µM) and 114 (concentration: 10 µM).

`CO[C@H]1C[C@@H]2CC[C@@H](C)[C@@](O)(O2)C(=O)C(=O)N2CCCC[C@H]2C(=O)O[C@H]([C@H](C)C[C@@H]2CC[C@@H](OP(C)(C)=O)[C@H](OC)C2)CC(=O)[C@H](C)/C=C(\C)[C@@H](O)[C@@H](OC)C(=O)[C@H](C)C[C@H](C)/C=C/C=C/C=C/1C` [Deforolimus (Ridaforolimus)]: the gametocyte viability (concentration: 1 µM) was 90.2 and the gametocyte viability (concentration: 10 µM) is 86.2.

For `C=CC(=O)Nc1cc2c(Nc3ccc(F)c(Cl)c3)ncnc2cc1OCCCN1CCOCC1` [CI-1033 (Canertinib)], the gametocyte viability (concentration: 1 µM) was 97.8 and the gametocyte viability (concentration: 10 µM) was 100.

Consider `O=c1cc(-c2ccc(O)cc2)oc2cc(O)cc(O)c12` [Apigenin], for which the gametocyte viability is 101 (concentration: 1 µM) and 65.3 (concentration: 10 µM).

`O=C1NC(=O)/C(=C/c2ccc3c(c2)OC(F)(F)O3)S1`: the gametocyte viability (concentration: 1 µM) is 103 and the gametocyte viability (concentration: 10 µM) is 106.

As for `C[C@@H]1CN(CC(=O)Nc2ccc3c(c2)Cc2cccc(-c4cc(=O)cc(N5CCOCC5)o4)c2S3)C[C@H](C)O1`, the gametocyte viability was 86 (concentration: 1 µM) and 68 (concentration: 10 µM).

Regarding `CN(C)CCCn1cc(C2=C(c3c[nH]c4ccccc34)C(=O)NC2=O)c2ccccc21`, the gametocyte viability reads like this: (concentration: 1 µM) 92.7; (concentration: 10 µM) 115.

As to `CCCCCCCCCCCCC/C=C/[C@@H](O)[C@@H](N)CO` [D-erythro-Sphingosine], the gametocyte viability was 113 (concentration: 1 µM) and 119 (concentration: 10 µM).

On to `C=CC(=O)c1ccc2ccccc2c1`, for which the gametocyte viability (concentration: 1 µM) is 101 and the gametocyte viability (concentration: 10 µM) is 106.

On to `O=C(Nc1cccc(Cl)c1)Nc1ncc(CCNc2ncnc3ccsc23)s1`, for which the gametocyte viability runs as follows: (concentration: 1 µM) 110; (concentration: 10 µM) 120.

As for `Fc1cc(-c2cccc3ncc(-c4cnn(C5CCNCC5)c4)nc23)cc(F)c1CN1CCOCC1`, the gametocyte viability by setting is: (concentration: 1 µM) 107; (concentration: 10 µM) 80.

`c1ccc2c(-c3cnn4cc(-c5ccc(N6CCNCC6)cc5)cnc34)ccnc2c1`: the gametocyte viability is, setting by setting: (concentration: 1 µM) 106; (concentration: 10 µM) 73.3.

Turning to `Cc1cc(Nc2nc(N[C@@H](C)c3ncc(F)cn3)ncc2Cl)[nH]n1`, the gametocyte viability reads like this: (concentration: 1 µM) 97.5; (concentration: 10 µM) 95.5.

For the compound `Cn1cnc2c(NCc3ccccc3)nc(NCCO)nc21` [Olomoucine], the gametocyte viability (concentration: 1 µM) was 95.2 and the gametocyte viability (concentration: 10 µM) is 91.5.

For `NC1(c2ccc(-c3nc4ccn5c(=O)[nH]nc5c4cc3-c3ccccc3)cc2)CCC1` [MK-2206 dihydrochloride], the gametocyte viability is, setting by setting: (concentration: 1 µM) 97.5; (concentration: 10 µM) 63.9.

As for `Clc1ccc(C2(c3ccc(-c4cn[nH]c4)cc3)CCNCC2)cc1`, the gametocyte viability is 112 (concentration: 1 µM) and 76.9 (concentration: 10 µM).

`CC(C)c1cc(/C=C(\C#N)C(=O)NCCCc2ccccc2)cc(C(C)C)c1O`: the gametocyte viability was 99.4 (concentration: 1 µM) and 97.2 (concentration: 10 µM).

Take `Cc1cn(-c2cc(NC(=O)c3ccc(C)c(Nc4nccc(-c5cccnc5)n4)c3)cc(C(F)(F)F)c2)cn1` [Nilotinib (AMN-107)]: the gametocyte viability is, setting by setting: (concentration: 1 µM) 111; (concentration: 10 µM) 107.

For the origin of these results see the supplement of paper PMC12297408.
